Assay outcomes deposited in PubChem by Broad Institute.
MITF TRPM1 inh – reduces MITF-dependent TRPM1 promoter luciferase signal. SK-MEL-5 TRPM1 promoter luciferase, 24 h. inhibition, % at 12.5 µM. actives 0.83% (n = 330,000);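 active = mean inhibition across replicates of 60% or more, whatever share of single replicates reaches that level; inconclusive = some that reach 60%, reason not given; inactive = mean inhibition across replicates below 60%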
PAX8 inh HTS – lowers PAX8-driven luciferase in RMG-I cells | actives 1.2% (n = 360,000) | RMG-I TPO-luciferase reporter, SteadyGlo, 24 h | AID 652154 | inhibition, % at 12.6 µM;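 active = mean replicate inhibition at least 60% with every replicate also reaching 60%; inconclusive = only one of the two criteria is met; inactive = mean below 60% and not all replicates reaching 60%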;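 note: luciferase light reporting Pax8 driven TPO promoter activity; plate controls were median of neutral control wells for no effect and mitoxantrone controls for full effect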
esBAF inh – blocks esBAF chromatin remodeling in mouse ES cells; Bmi1-luciferase knock-in reporter, 24 h; 100% = twice the neutral-well signal; reporter increase, % at 12.5 µM; actives 2% (n = 350,000); AID 602393; in the data active = activation above about 40%; inconclusive = no clear call, values can overlap the other calls;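 note: 0% = median of the plate's neutral control wells and 100% = double that signal; a rise in the Bmi1 reporter signal indicates esBAF inhibition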
EWS-Fli block – EWS/Fli transcriptional activity inhibition | A673 NR0B1-luciferase reporter, viability-normalised | inhibition, % at 12.6 µM | actives 0.67% (n = 350,000);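 active = mean inhibition of at least 50% after viability correction, with every replicate also passing that limit; inconclusive = mean reaches 50% but only one of two replicates passes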;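 note: firefly luciferase signal divided by Alamar Blue viability fluorescence both relative to DMSO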
MITF TRPM1 HTS – increases MITF-driven TRPM1 promoter luciferase signal | actives 0.75% (n = 300,000) | activation, % at 12.5 µM | SK-MEL-5 TRPM1-promoter luciferase, 24 h; % of positive control, neutral wells = 0;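 active = mean activation of at least 80% with every replicate also reaching 80%; inconclusive = mean reaches 80% but some replicate falls short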;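 note: 0% = neutral control wells and 100% = parthenolide positive control wells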
Wnt act – Wnt/beta-catenin pathway activation | activation, % at 9.35 µM | actives 1.2% (n = 300,000) | Wnt/beta-catenin reporter cell assay, activator, plate reader | AID 743398; in the data active = activation above about 30%, passing the limit was not always enough; inconclusive = no clear call, values can overlap the other calls;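 note: 0% = neutral control wells and 100% = positive control wells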
The depositor's hits bear a star; ? = inconclusive; · = no result given. A selection: hits, their analogues and other compounds. The true share with any hit is near 4%.

SMILES	MITF TRPM1 inh	PAX8 inh HTS	esBAF inh	EWS-Fli block	MITF TRPM1 HTS	Wnt act
Cc1nc(C)c(-c2csc(NCc3ccccc3)n2)s1	-11	-24	·	·	14	-2
CC(=O)N1N=C2c3ccccc3CCC2C1c1ccc(F)cc1 (stereo not drawn)	·	6	·	16	·	2
CC(=O)Nc1ccc(C(=O)c2ccccc2)cc1	-4	·	9	·	7	·
O=C(C[C@@H]1CC[C@@H]2[C@H](COC[C@H](O)CN2S(=O)(=O)c2ccccc2)O1)Nc1ccc(-c2ccccc2)cc1	·	-6	2	-9	·	·
CCn1c(C(=O)OC)cc2c1ccn2-c1ccc(F)cc1	-113	-284	71*	·	121*	84*
CCCNc1nc(C)nc2c1cnn2CCc1ccccc1	-60	·	19	·	60	·
CCOc1ccc2c(c1)C(C)=CC(C)(C)N2S(=O)(=O)c1ccc(NC(C)=O)cc1	48	88*	-16	47	·	-10
CCC(=O)Nc1ccc2c(c1)C(=O)N(C)C[C@H](OC)[C@@H](C)CN(C(=O)COC)[C@@H](C)CO2	·	-11	-2	3	·	·
CC(=O)N(C)C[C@@H]1Oc2ncc(-c3cccc(F)c3)cc2C(=O)N([C@H](C)CO)C[C@@H]1C	·	·	4	-5	·	·
O=C(Nc1ccc(F)cc1)N[C@H]1CC[C@H](CC(=O)N2CCCCC2)O[C@H]1CO	·	-4	-4	-3	·	·
Cc1cc2sc3nc(=O)n(-c4ccccc4)c(=O)n3c2cc1C	-110	-126	·	-139	·	71*
CO[C@@H]1CN(C)C(=O)c2cc(NC(=O)c3cc(C)on3)ccc2OC[C@H](C)N(C(=O)C2CC2)C[C@H]1C	·	·	-3	3	·	·
CC(=O)N(C)C[C@@H]1Oc2ncc(C#CCC3CCCC3)cc2C(=O)N([C@H](C)CO)C[C@H]1C	·	·	7	-7	·	·
Cc1ccnc(NC(=O)Nc2cccc(F)c2)n1	-29	-102	13	-8	28	80*
C[C@@H]1CN([C@H](C)CO)C(=O)c2ccccc2-c2ccccc2CO[C@H]1CN(C)C(=O)[C@H](C)c1ccccc1	·	-16	-8	5	·	·
Oc1ccc(-c2csc(Nc3ncccn3)n2)cc1	-88	-136	28	-7	95*	-2
O=C(CSc1nnc(-c2cccc(F)c2)o1)N1CCCC1	-43	-56	44*	-39	45	12
O=C(Nc1ccc([N+](=O)[O-])cc1)N1CCc2ccccc2C1	-21	-68	51*	-63	20	13
COc1ccc(NC(=O)c2cc3ccccn3n2)cc1	·	-41	-23	25	·	31*
CCOc1ccc(OCC(=O)N(CCC2=CCCCC2)c2c(N)n(Cc3ccccc3)c(=O)[nH]c2=O)cc1	77*	-9	-13	39	-77	-7
CC(=O)NC(c1cccc(F)c1)c1nc(-c2cc3ccccc3o2)cs1 (stereo not drawn)	·	6	1	-8	·	-1
N#Cc1cccc(-c2ccc3c(c2)[C@H]2[C@H](CCN2C(=O)C2CCCCC2)[C@H](CO)N3)c1	·	66*	5	12	·	·
Cc1cc([N+](=O)[O-])nn1Cc1ccc(C(=O)N/N=C/c2ccc(O)cc2O)cc1	53	63*	·	·	-51	-7
CC(C)(C)N1C(=O)c2ccc(C(=O)Nc3nccs3)cc2C1=O	-131	·	54*	·	140*	·
CN(C)C(=O)[C@H]1[C@H](CO)[C@H]2Cn3c(ccc(C4=CCCCC4)c3=O)[C@@H]1N2Cc1ccccc1	·	3	5	0	·	·
SMILES	MITF TRPM1 inh	PAX8 inh HTS	esBAF inh	EWS-Fli block	MITF TRPM1 HTS	Wnt act
N/C(=N\OC(=O)c1ccc(Cl)cc1)c1cccnc1	-44	·	68*	·	46	·
CC(=O)O[C@@H]1[C@H]2[C@@H](C[C@@H](C)[C@@H]3C=CC(=O)[C@@]13C)OC(=O)[C@@H]2C	2	-14	25	-6	3	-1
C[C@H]1CN([C@@H](C)CO)C(=O)Cc2cc(NC(=O)Nc3ccc4c(c3)OCO4)ccc2O[C@@H]1CN(C)C(=O)Nc1ccc(C(F)(F)F)cc1	·	-1	-4	-3	·	·
COCC(=O)N1C[C@H](C)[C@@H](OC)CN(C)C(=O)c2ccc(NC(=O)c3ccc(OC)cc3)cc2OC[C@H]1C	·	6	-4	13	·	·
COc1ccccc1-c1ccc2c(c1)[C@H]1[C@H](CCN1S(=O)(=O)c1ccccc1OC)[C@@H](CO)N2	·	65*	-4	4	·	·
O=C(N/N=C/c1ccc(Br)cc1)c1ccc(Br)o1	-106	-242	·	·	103*	56*
Cc1ccc(C(=O)OC(C)C(=O)NC2CCCCC2)cc1S(=O)(=O)N1CCCCC1 (stereo not drawn)	-2	17	3	8	3	-2
O=C(C[C@@H]1CC[C@H](NC(=O)c2cnccn2)[C@H](CO)O1)NCc1ccccc1F	·	-10	-1	-2	·	·
C[C@@H]1CN([C@H](C)CO)S(=O)(=O)c2ccc(-c3cccc(C#N)c3)cc2O[C@@H]1CN(C)Cc1cccc(F)c1	·	0	-8	5	·	·
Cc1ccc(C(=O)Nc2ccc3nc(C)sc3c2)o1	·	-178	?	-96	·	4
O=C(C1CC1)N1CCN(c2nc3ccccc3s2)CC1	-89	·	46*	·	87*	31*
O=C(N/N=C/c1ccc2cccnc2c1)c1nc2ccccc2c(=O)[nH]1	-58	-37	46*	-48	67	0
COc1ccccc1/C=C/C(=O)N1CCCC1	-4	-28	·	-17	6	0
COc1cccc(/C=C2/Sc3ccc(C(=O)NCCN4CCCC4)cc3NC2=O)c1	85*	22	-6	17	-85	-1
Cc1ccc(S(=O)(=O)N(C)C[C@H]2Oc3c(NC(=O)c4cc(C)nn4C)cccc3C(=O)N([C@@H](C)CO)C[C@@H]2C)cc1	·	-16	-1	-11	·	·
CO[C@@H]1CN(C)C(=O)c2ccc(NC(=O)Cc3ccccc3)cc2OC[C@H](C)NC[C@@H]1C	·	-7	0	0	·	·
O=C1N=C(N2CCCCC2)SC1=C1CCCC1	-22	·	32	·	17	9
COc1ccc(C(=O)c2oc3ccc(OC)cc3c2N)cc1	-86	-285	86*	-79	102*	47*
O=C(Nc1ccc2c(c1)OCO2)N[C@H]1CC[C@H](CCNC(=O)C2CCCC2)O[C@@H]1CO	·	-10	-2	6	·	·
Cc1ccc2c(COC(=O)c3ccccc3OC(F)F)cc(=O)oc2c1	-69	-86	48*	-7	69	-2
COc1ccc(NC(=O)c2sc3nc(C)cc(C)c3c2N)cc1	-104	-150	?	-201	104*	12
C[C@@H]1CN([C@H](C)CO)C(=O)c2cc(C#CC3(O)CCCC3)cnc2O[C@H]1CN(C)Cc1ccccc1	·	·	-2	1	·	·
COc1ccccc1NC(=O)Nc1ccc2c(c1)C(=O)N(C)C[C@H](OC)[C@H](C)CN(C)[C@@H](C)CO2	·	-4	4	-3	·	·
NS(=O)(=O)c1ccc(CCNc2ccn3nc(-c4ccccc4)cc3n2)cc1	·	-39	29	-70	·	0
